Assay outcomes from PubChem.
In the library only some 7% were active in any assay of this set; here they are far more common.
KLK7 zymogen act: activators of human kallikrein-7 zymogen; purified proKLK7, EDANS-DABCYL substrate fluorescence; 100% is mature enzyme control, 0% vehicle; activation, % at 7 µM; hit rate 0.9% among 370,000;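 active means activation above the mean of all tested compounds plus 3 SD, computed per campaign excluding outliers beyond control limits, cut at about 13% in these data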
ADAM10 inh: ADAM10 inhibition, QFRET primary screen; inhibition, % at 7 µM; O14672; recombinant ADAM10, EDANS/DABCYL FRET peptide cleavage, 3 h; AID 720582; hit rate 0.62% among 370,000;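 active means inhibition above a per-campaign cutoff equal to the mean of compounds falling between control-based bounds plus 3 SD, cut at about 20% in these data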;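 further: 0% = DMSO wells while the 100% control is not disclosed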
Target sequence (O14672 214-748 limits assumed): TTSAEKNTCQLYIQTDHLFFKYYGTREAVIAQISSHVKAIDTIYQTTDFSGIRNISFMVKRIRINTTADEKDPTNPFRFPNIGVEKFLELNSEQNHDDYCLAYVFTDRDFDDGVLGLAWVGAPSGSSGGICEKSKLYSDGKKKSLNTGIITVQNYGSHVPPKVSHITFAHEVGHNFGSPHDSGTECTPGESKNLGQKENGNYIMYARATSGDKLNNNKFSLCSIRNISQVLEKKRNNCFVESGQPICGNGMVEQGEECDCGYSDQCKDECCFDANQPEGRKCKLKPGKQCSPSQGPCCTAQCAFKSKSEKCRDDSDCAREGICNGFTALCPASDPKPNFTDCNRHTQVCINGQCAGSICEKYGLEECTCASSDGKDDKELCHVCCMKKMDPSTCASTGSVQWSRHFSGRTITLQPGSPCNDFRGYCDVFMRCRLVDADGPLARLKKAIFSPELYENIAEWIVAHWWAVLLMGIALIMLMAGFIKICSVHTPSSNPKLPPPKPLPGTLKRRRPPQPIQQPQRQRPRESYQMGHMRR
NR3A LBD binder: NR3A (human) ligand-binding domain modulation. NR3A LBD differential scanning fluorimetry, Tm shift; 0% = protein alone, 100% = glycine-bound protein. Tm shift relative to glycine control, % at 25 µM. hit rate 2.5% among 340,000. AID 1259313;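 active means melting temperature shift of at least 10% of the positive control shift, at one fixed dose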
rCAG binder: molecules binding r(CAG) RNA repeats; r(CAG) RNA repeat, TO-PRO-1 dye displacement fluorescence; inhibition, % at 3 µM; hit rate 1.3% among 370,000;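 active means inhibition above the plate cutoff, the mean of all test compounds on that plate plus 3 SD, cut at about 35% in these data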;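 further: 0% = DMSO alone and 100% = 100 µM mitoxantrone as full dye displacement; higher means more dye released from RNA so lower well fluorescence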
AHR act: activators of human aryl hydrocarbon receptor | P35869 | activation, % at 5 µM | AID 2796 | hit rate 2.5% among 320,000 | AHR-responsive luciferase reporter cells, luminescence; in the data active means activation above about 47%;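 further: 0% = vehicle wells and 100% = reference agonist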
ADAM17 inh: ADAM17 inhibition, QFRET primary screen. P78536. recombinant ADAM17, EDANS/DABCYL FRET peptide cleavage. inhibition, % at 6.95 µM. hit rate 0.83% among 370,000. AID 720648;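 active means inhibition above the mean of compounds lying between control limits plus 3 SD, set per campaign, cut at about 8.5% in these data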;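 further: 0% = DMSO-only wells as the low control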
ADAM10 confirm: confirmation of inhibitors of human ADAM10; shares compounds with ADAM10 inh; ADAM10 QFRET peptide cleavage, EDANS fluorescence; inhibition, % at 6.95 µM; AID 743208; hit rate 1% among 2,100;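 active means inhibition above about 20% chosen separately for each screening run, limit read from the data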;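 further: 0% = DMSO wells and 100% = marimastat wells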
ADAM17 ctr: ADAM17 inhibition, counter-screen for ADAM10 exosite hits. shares compounds with ADAM10 inh. ADAM17 QFRET peptide cleavage, EDANS fluorescence. inhibition, % at 6.95 µM. hit rate 0.5% among 2,100. AID 743214;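 active means mean triplicate inhibition above the solvent-only control wells' mean plus 3 SD, cut at about 12% in these data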;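 further: 0% = DMSO wells and 100% = marimastat wells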
* = called active by the depositor.

For CC(=O)O[C@H]1C=C[C@@H](NC(=O)OC(C)(C)C)C1 the results were KLK7 zymogen act -0.2, ADAM10 inh -1.0, rCAG binder -0.8 and ADAM17 inh -2.8.
COc1ccccc1C1=NC(c2ccc(C)cc2)N=C1C (centres undefined) was read as KLK7 zymogen act 0.6, ADAM10 inh 95.4*, NR3A LBD binder 0.3, rCAG binder -0.7, AHR act 0.1, ADAM17 inh 6.0, ADAM10 confirm 0.2 and ADAM17 ctr 0.3.
Screening CCOC(=O)[C@@H]1[C@H]2COc3cc(OC)ccc3[C@@H]2N2C(=O)N(c3cccc(F)c3)C(=O)[C@]12C returned KLK7 zymogen act 0.1, ADAM10 inh 7.6, NR3A LBD binder -3.1, rCAG binder -6.2, AHR act -4.6 and ADAM17 inh -1.0.
Screening Nc1c(-c2ccccc2)c(CSc2nc3ccccc3[nH]2)nn1-c1ccc(Cl)cc1 returned KLK7 zymogen act -0.6, ADAM10 inh 28.5*, NR3A LBD binder -4.3, rCAG binder 8.9, AHR act 2.4, ADAM17 inh 4.3, ADAM10 confirm 4.5 and ADAM17 ctr 2.5.
For COc1cccc(S(=O)(=O)Nc2ccc(C(O)(C(F)(F)F)C(F)(F)F)cc2)c1 the results were KLK7 zymogen act -1.3, ADAM10 inh 20.3*, rCAG binder 10.9, ADAM17 inh 3.3, ADAM10 confirm -1.7 and ADAM17 ctr 0.5.
For CC(C)N1Cc2nnn(Cc3ccc(F)cc3)c2-c2cc(F)ccc2S1(=O)=O the results were KLK7 zymogen act 0.0, ADAM10 inh -2.3, rCAG binder 1.4 and ADAM17 inh -2.6.
Screening COc1cc(NC(=O)C/C(C)=N/NC(=O)c2cccs2)c(OC)cc1Cl returned KLK7 zymogen act 0.4, ADAM10 inh 28.1*, NR3A LBD binder -1.4, rCAG binder 10.0, AHR act 63.9*, ADAM17 inh 15.0*, ADAM10 confirm 0.3 and ADAM17 ctr 0.7.
Screening CCc1nc2ccccc2c(C(=O)OCC(=O)Nc2cccc(S(=O)(=O)N3CCOCC3)c2)c1C returned KLK7 zymogen act 0.6, ADAM10 inh 21.8*, NR3A LBD binder 10.0, rCAG binder 12.9, AHR act 6.2, ADAM17 inh 5.5, ADAM10 confirm 3.0 and ADAM17 ctr 1.1.
O=C(c1cc(-c2ccccc2)n[nH]1)N1CCc2c([nH]c3ccccc23)C1c1ccccn1 (centres undefined) was read as KLK7 zymogen act 0.7, ADAM10 inh 27.1*, NR3A LBD binder -3.2, rCAG binder 4.8, AHR act 5.6, ADAM17 inh 5.2, ADAM10 confirm 6.1 and ADAM17 ctr 3.0.
`COc1cc(NC(=O)COc2ccc(-n3ccnc3)cc2)cc(OC)c1` gave KLK7 zymogen act -0.2, ADAM10 inh -0.1, NR3A LBD binder -0.3, rCAG binder -2.1, AHR act 13.8 and ADAM17 inh -0.7.
CCOc1ccc(S(=O)(=O)N2CCC(C(=O)NCc3ccncc3)CC2)cc1Cl was read as KLK7 zymogen act 0.7, ADAM10 inh 3.6, NR3A LBD binder 1.2, rCAG binder 4.0, AHR act 0.6 and ADAM17 inh 0.6.
For CCCCc1nnc(NC(=O)CSc2nc(O)c(Cc3ccccc3)c(=O)[nH]2)s1 the results were KLK7 zymogen act 0.2, ADAM10 inh -8.4, NR3A LBD binder -0.3, rCAG binder -0.3, AHR act 2.2 and ADAM17 inh -4.0.
NNC(=O)c1cc(-c2cccs2)nc2ccccc12 was read as KLK7 zymogen act -30.2, ADAM10 inh inactive, NR3A LBD binder 0.6, rCAG binder 14.3, AHR act 15.1 and ADAM17 inh -215.7.
For CC(C)[C@H](NC(=O)C1CC1)C(=O)N1CCC[C@H]1C(=O)NCc1ccccc1 the results were KLK7 zymogen act -0.1, ADAM10 inh 1.2, rCAG binder 1.1 and ADAM17 inh -2.5.
For CCOC(=O)c1c(NC(=O)CSc2nnc(-c3ccccc3)n2CC)sc(C(C)=O)c1C the results were KLK7 zymogen act 0.6, ADAM10 inh 22.6*, NR3A LBD binder -13.1, rCAG binder -0.2, AHR act -1.1, ADAM17 inh 4.3, ADAM10 confirm -1.7 and ADAM17 ctr 0.1.
Screening COc1cccc(CN(C)[C@H]2C[C@H]3c4[nH]c5ccccc5c4CCN3C[C@H]2[C@H](C)O)c1OC returned KLK7 zymogen act 2.6, ADAM10 inh -15.6, rCAG binder 1.9 and ADAM17 inh 2.2.
`CC1CCCN(S(=O)(=O)c2ccc(NC(=O)CN3C(=O)NC(C)(c4ccccc4)C3=O)cc2)C1` (centres undefined) gave KLK7 zymogen act 0.2, ADAM10 inh 20.2*, NR3A LBD binder -6.1, rCAG binder 11.3, AHR act 0.7, ADAM17 inh 5.0, ADAM10 confirm 3.6 and ADAM17 ctr 0.5.
CC(C)C[C@@H](CN1CCCC1CN1C(=S)NC[C@@H]1Cc1ccc(O)cc1)N1C[C@H](Cc2ccc(O)cc2)N(CCc2ccccc2)C1=S (some centres undefined) was read as KLK7 zymogen act -0.4, ADAM10 inh 32.9*, NR3A LBD binder 23.9*, rCAG binder 13.7, ADAM17 inh 11.0*, ADAM10 confirm 14.3 and ADAM17 ctr 2.9.
Screening O=C(/C=C/c1ccco1)NC(=S)Nc1ccccc1 returned KLK7 zymogen act 0.0, ADAM10 inh 22.9*, NR3A LBD binder -2.9, rCAG binder 11.7, AHR act 35.0, ADAM17 inh 4.6, ADAM10 confirm 3.2 and ADAM17 ctr 1.4.
CCn1c(SCC(=O)Nc2nc3ccccc3s2)nnc1-c1ccc(OC)cc1 was read as KLK7 zymogen act -0.3, ADAM10 inh 19.9*, NR3A LBD binder 1.0, rCAG binder 6.0, AHR act 17.1, ADAM17 inh 0.7, ADAM10 confirm -0.4 and ADAM17 ctr 0.9.
CCS(=O)(=O)c1ccc2oc(Nc3ccc(C(C)(C)C)cc3)nc2c1 was read as KLK7 zymogen act -0.2, ADAM10 inh 24.3*, NR3A LBD binder -2.7, rCAG binder 5.7, AHR act 24.6, ADAM17 inh 6.1, ADAM10 confirm 0.8 and ADAM17 ctr 0.2.
Screening Cc1ccc(NC(=O)[C@@H]2CC(=O)O[C@@H]2c2ccccc2)c(C)c1 returned KLK7 zymogen act -0.4, ADAM10 inh -3.0, rCAG binder -0.3 and ADAM17 inh -3.0.
C[C@@H](c1ccccc1)N1C[C@@H](COCc2ccccc2)Oc2cc(N3CCC[C@H]3C(N)=O)ccc2S1(=O)=O was read as KLK7 zymogen act 0.4, ADAM10 inh 21.8*, rCAG binder 7.4, ADAM17 inh 6.9, ADAM10 confirm 5.3 and ADAM17 ctr 1.0.
